The sample as a whole holds a higher share of hits than the screen did.
Shiga toxin inh: Shiga toxin inhibition. Vero cells, Shiga toxin protein synthesis inhibition reporter. actives 9.2% (n = 290,000). inhibition, % at 38.7 µM; in the data active = inhibition mostly above about 28%, no sharp cut-off; inactive = mostly below about 43%; note: 0% is about no effect
Tb PYK inh: blocks Trypanosoma brucei pyruvate kinase; Potency, µM (highest dose often 76.8 µM), inactives show top-dose activity, negative = inhibition, actives largely listed as inhibitors; actives 0.12% (n = 410,000); AID 624173; Q57TT1; TbPYK enzyme, Kinase-Glo Plus ATP luminescence, 45 min; note: potency is the fitted concentration of half-maximal effect; % is set by controls: 0 for no effect and ±100 for the full control effect; nearly all actives have a fitted effect of over 50% in size
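Quantitative HTS: titrated library compounds versus trypanosomal pyruvate kinase in TEA buffer (pH 7.2) containing KCl, MgCl2, BSA and Tween-20. Reactions were initiated with ADP, 130 uM final. Kinase-Glo Plus luminescence was read after 45 min at RT.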
LmPK inhibitor: LmPK (Leishmania mexicana) enzyme inhibition; purified LmPK, Kinase-Glo ATP luminescence, 1 h; Potency, µM (top dose mostly 57.5 µM), for the others: at the highest dose activity change, negative = inhibition, usual class: inhibitors; actives 0.37% (n = 290,000); AID 1721; note: potency is the fitted concentration of half-maximal effect; % is set by controls: 0 for no effect and ±100 for the full control effect
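In 50 mM imidazole pH 7.2 with 7 mM MgCl2, LmPK (0.1 nM) turned over PEP (0.5 mM) and ADP (0.1 mM) for 1 h at room temperature. Luciferase read-out of ATP.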
FBPA Giardia inh: inhibitors of Giardia lamblia fructose-1,6-bisphosphate aldolase. A8B2U2. purified Giardia FBPA. Potency, µM (series often up to 59.6 µM), inactives show at the top dose activity, negative = inhibition, hits mostly inhibitors. actives 0.71% (n = 290,000). AID 2451; note: potency is the fitted concentration of half-maximal effect; % is set by controls: 0 for no effect and ±100 for the full control effect; nearly all actives have a fitted effect of over 55% in size
Target sequence (A8B2U2 whole entry, looked up): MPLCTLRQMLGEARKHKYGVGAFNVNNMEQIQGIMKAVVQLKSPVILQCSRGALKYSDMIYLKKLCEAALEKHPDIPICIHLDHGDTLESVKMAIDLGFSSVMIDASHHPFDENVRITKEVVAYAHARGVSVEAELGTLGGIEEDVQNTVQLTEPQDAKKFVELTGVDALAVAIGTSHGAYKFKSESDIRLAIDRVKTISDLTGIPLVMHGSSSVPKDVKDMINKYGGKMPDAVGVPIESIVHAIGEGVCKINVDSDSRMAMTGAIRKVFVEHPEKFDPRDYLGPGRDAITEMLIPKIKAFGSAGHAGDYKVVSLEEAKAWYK
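40 nM FBPA preincubated 10 min at RT with compound (up to 57.5 uM final), then substrate plus GAPDH/TPI/NAD/arsenate coupling and diaphorase/resazurin added. Fluorescence read after 20 min at RT, 525/598 nm.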
CHX counter: affects cycloheximide protein synthesis inhibition readout, counter-screen; cell reporter, cycloheximide protein synthesis inhibition counterscreen; max response, %; actives 12% (n = 300,000); AID 2314; in the data active = max response mostly above about 13%, no sharp cut-off; inactive = mostly below about 14%; note: read at 38.3 µM for the half of the compounds with a filed dose; 0% is about no effect
RE007 growth inh: less growth of the S. pombe RE007 Vpr strain; S. pombe RE007 Vpr strain, BacTiter-Glo ATP luminescence, 24 h; Potency, µM (highest dose often 92.2 µM), for the others: at the top dose activity change, negative = less growth, most hits filed as inhibitors; actives 0.21% (n = 360,000); AID 651644; active = well fitted falling curve with a large enough effect; inconclusive = small, poorly fitted or top-dose-only effect; inactive = no such curve, though single readings can be large or run the other way; note: potency is the fitted concentration of half-maximal effect; % is set by controls: 0 for no effect and ±100 for the full control effect; nearly all actives have a fitted effect of over 50% in size
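Fission yeast RE007 carrying one integrated HIV-1 vpr copy, seeded at OD 0.01 in PMG+AL medium with 23 nL pinned compound. Grown 24 h at 30 degrees; viability read by BacTiter-Glo luminescence after 5 min.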
Active calls of the source: *; u = inconclusive; x = no result shown; ! = not confirmed by another sample; [ ] = dose if it differs, or a comment. Unless noted, calls come from the whole dose curve; as a rule, active = well fitted curve in the direction sought with a large enough effect; inconclusive = small, poorly fitted or top-dose-only effect, or another doubt; inactive = no such curve, though single readings can be large; an effect the other way counts as inactive or inconclusive.

SMILES | Shiga toxin inh | Tb PYK inh | LmPK inhibitor | FBPA Giardia inh | CHX counter | RE007 growth inh
COc1cc(SC)ccc1C(=O)NCc1ccccc1 | 36* | -6% | -2% | -9% | 26* | x
Oc1cccc2c(NC(=S)Nc3ccc(SC(F)F)cc3)cccc12 | 135* | -4% | 3% | 1.8µM* | 82* | -14%
CCC(Sc1nc(-c2ccc(F)cc2)nc2c1Cc1c(CO)cnc(C)c1O2)C(=O)Nc1ccc(F)cc1 (stereo not drawn) | x | 3% | x | x | x | x
COC(=O)CC(=O)CSc1nc2c(cc1C#N)CCC2 | 54* | -18% | u | 6% | 18* | -4%
N#CC(C#N)=Cc1ccc(O)c(O)c1 | x | -3% | x | 14µM*! | x | -1%[18.4 µM]
CS(=O)(=O)c1ccc2nc(NC(=O)CCN3C(=O)c4ccccc4C3=O)sc2c1 | 9 | -25% | -2% | 3% | 11 | -11%
S=C(Nc1ccccc1)Nc1ccc(Br)cc1 | 31 | -1% | 6% | -3% | 15* | -15%
Cc1csc(Nc2cccc3ccccc23)n1 | 97 | -5% | -7% | -26% | 21* | -4%
C/C(=N\NC(=O)COc1ccc(C(C)(C)C)cc1)c1cc2ccccc2o1 | 38* | 0% | 6% | 5% | 24* | 11%
N/C(=N\OC(=O)COc1ccc(Cl)cc1Cl)c1cccnc1 | 78* | 0% | -3% | -2% | 54* | -4%
CCc1ccc2c(CN3CC=C(c4ccccc4)CC3)cc(=O)oc2c1 | -38 | -14% | 1% | -10% | 8 | -6%
COC(=O)C[C@H]1c2ccccc2[C@H]2C(=C[C@@H](C)[C@H]3C(=O)N(O)C(=O)[C@H]32)N1C(=O)OC | x | x | -4%[11.5 µM] | 4%[12.9 µM] | x | x
CC(C)N1CN=C(Nc2nc3ccccc3o2)NC1 | 37* | 0% | 3% | 0% | 37* | -1%
NS(=O)(=O)c1ccc(-c2ccc(/C=N/Nc3ccc(C(=O)O)cc3)o2)cc1 | 18 | -8% | 4% | -28% | 41* | 4%
Cc1cccc(NC(=O)c2cccc(OC(=S)N3CCOCC3)c2)c1C | 16 | 3% | -5% | x | 14 | 5%
Cc1ccc(OCC(=O)Nc2cccc(-c3nc4ccccc4s3)c2)cc1 | x | -7% | x | x | x | x
O=C(/C=C/c1ccc(F)cc1)NCc1cccs1 | 94* | 1% | 0% | 0% | 26* | 5%
CCCCOc1ccc(/C=C2/Sc3ccccc3C2=O)cc1 | 24 | 1% | -19% | 3% | 8 | -3%
Cc1cc(C(=O)Cn2nc(C(=O)O)c3ccccc3c2=O)c(C)n1CC(F)(F)F | 189* | -1% | 1% | 3% | 36* | 24%
Cc1oc(-c2ccccc2Cl)nc1CS(=O)(=O)CC(=O)NCc1ccc(F)cc1 | x | -2% | x | x | x | x
CCOc1ccc(C(=O)/C=C/c2cn(CN3CCN(C)CC3)c3ccccc23)cc1 | 61* | -1% | 1% | -2% | 31* | 6%
CNc1ccc(Br)cc(C(=O)/C=C/c2ccc3c(c2)OCO3)c1=O | 74 | -17% | 0% | u | 25* | -22%
Cc1c(C(=O)NCCc2ccccc2)cccc1-n1cnc2cccnc21 | x | -3%[15.4 µM] | x | x | x | x
COc1ccc(C(=O)CC2SC(N)=NC2=O)cc1 (stereo not drawn) | 2 | 0% | -4% | 1% | -2 | 1%
O=C(Nc1ccc(Cl)cc1)N1CCC(c2nc(-c3ccc(F)cc3)no2)CC1 | 53* | -5% | 1% | 0% | 35* | -9%
SMILES | Shiga toxin inh | Tb PYK inh | LmPK inhibitor | FBPA Giardia inh | CHX counter | RE007 growth inh
COc1ccccc1NC(=O)c1cn(-c2ccccc2)nc1-c1ccccc1 | x | 2% | x | x | x | x
CC(NC(=O)CCC(=O)N1CCCCCC1)c1ccccc1 (stereo not drawn) | -2 | -12% | 1% | 11% | 6 | 0%
Cc1cc(C(=O)N/N=C/c2cccnc2)c(C)o1 | 8 | -18% | -11% | 3% | 16* | 2%
CC(C)(C)NC(=O)/C=C/c1cccc(C(F)(F)F)c1 | 16 | -13% | 2% | 5% | 14* | 1%
CC(C)(C)c1ccc(N=C2SCC(=O)N2Cc2cccs2)cc1 | 50* | 5% | -1% | -19% | 47* | 7%
O=C(N/N=C1\CC(c2ccccc2)Oc2ccccc21)c1ccccn1 (stereo not drawn) | 51* | 4% | -3% | 0% | 15* | -2%
COc1ccc(-n2c(C)c(C(C)=O)c3cc(O)ccc32)cc1 | -2 | -2% | 4% | -1% | -4 | x
O=C(Nc1nc2c(s1)CCCC2)c1cc(-c2ccccc2)nc2ccccc12 | 19 | -9% | 2% | 0% | 14* | 0%
COc1ccc(OC2C=CC(C#Cc3ccc(C(C)(C)C)cc3)OC2CO)cc1 (stereo not drawn) | x | x | x | -13%[12.9 µM] | x | x
CN(C)CCc1c[nH]c2ccccc12 | x | 0%[288 µM] | x | x | x | x
Clc1ccc(-c2nc3nc4ccccc4nc3n2Cc2ccco2)cc1 | 82* | 5% | 13% | 0% | 52* | 26%
Cc1cccc(N2CCN(c3cccc(C)c3)C2c2cccnc2)c1 | 71* | 3% | 5% | -15% | 34* | -28%
CC1CC(C)CN(C(=O)c2nn(C)c3c2CSc2ccccc2-3)C1 (stereo not drawn) | 5 | -1% | 0% | -6% | 0 | -10%
CCOC(=O)c1cc(-c2cc3ccccc3o2)n[nH]1 | -12 | -2% | 0% | -3% | 4 | -27%
Cc1ccc(SCCC(=O)N2CCC(C)CC2)cc1 | 73* | 1% | 0% | 1% | 34* | -12%
Cc1cc(N2CCC(C(=O)Nc3ccc(Cl)cc3)CC2)n2nc(C)c(-c3ccc(Cl)cc3)c2n1 | x | -3% | x | x | x | x
COc1ccc(CCNC(=O)c2ccc(Br)cc2)cc1 | -9 | -4% | 1% | -1% | -1 | 3%
COc1ccc(-c2noc(C3CCCN(C(=O)Nc4ccccc4)C3)n2)cc1 (stereo not drawn) | -13 | 1% | 1% | -5% | -4 | -20%
Cc1[nH]c(/C=C2/C(=O)Nc3ccc(S(=O)(=O)Cc4c(Cl)cccc4Cl)cc32)c(C)c1C(=O)N1CCCC1CN1CCCC1 (stereo not drawn) | -22 | x | x | 0% | -12 | x
COc1ccc(-c2csc(-n3cccn3)n2)cc1 | 66* | 12% | -1% | 0% | 62* | -18%
O=C(OCc1ccc(Cl)cc1)c1cnccn1 | -27 | 0% | -9% | 0% | 1 | 6%
NC(=O)c1ccsc1NC(=O)C1CCCN1S(=O)(=O)c1ccc(Cl)cc1 (stereo not drawn) | -5 | 5% | 10% | -2% | -5 | 10%
